Screening results (PubChem BioAssay)
This is a sample that favours compounds with a hit; in the whole collection about 12% have one here.
HP1b binding inh = HP1-beta chromodomain-methylated histone interaction inhibition; 0.56% of 390,000 active; Potency, µM (top dose mostly 114 µM), for the others: at the highest dose activity change, negative = inhibition, actives largely listed as inhibitors; AlphaScreen HP1-beta / biotin-H3K9me3 peptide binding; also: nearly all actives have a fitted effect of over 70% in size
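Compound inhibition of the preformed complex between 50 nM HP1-beta and 50 nM biotinylated H3K9me3 peptide was read by AlphaScreen. Buffer was PBS pH 7.4 with 0.01% Tween-20. Incubations ran 30 min at room temperature, with 10 ug/mL donor/acceptor beads.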
BAZ2B inh = blocks human BAZ2B; Q9UIF8; AlphaScreen BAZ2B-H3K14Ac peptide displacement; Potency, µM (highest dose often 114 µM), for the others: at the highest dose activity change, negative = inhibition, most hits filed as inhibitors; 4.4% of 360,000 active; also: % is scaled to controls: 0 for no effect and ±100 for the full control effect; nearly all actives have a fitted effect of over 60% in size
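In this displacement format the biotinylated H3(5-23) peptide acetylated at Lys14 serves as ligand at 50 nM, with BAZ2B at 50 nM in PBS pH 7.4 containing 0.01% Tween-20. Donor and acceptor beads are 10 ug/mL final.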
PLK1 PBD inh = blocks phosphopeptide binding to human PLK1 polo-box domain | 2.8% of 360,000 active | Plk1 PBD binding of FITC phosphopeptide, fluorescence polarization | P53350 | Potency, µM, inactives show max response, negative = inhibition, actives largely listed as inhibitors | AID 720504; also: series mostly up to about 57 µM; % is scaled to controls: 0 for no effect and ±100 for the full control effect; nearly all actives have a fitted effect of over 65% in size
G9a inh = G9a (human) methyltransferase inhibition; Q96KQ7; G9a H3K9 monomethylation, AlphaScreen, 2 h; Potency, µM (doses to about 102 µM), for the others: at the top dose activity, negative = inhibition, hits mostly inhibitors; 8.8% of 350,000 active; AID 504332; also: % is scaled to controls: 0 for no effect and ±100 for the full control effect; nearly all actives have a fitted effect of over 75% in size
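Step 1: enzyme (final 20 nM) with compound, 15 min RT. Step 2: substrate peptide 500 nM and SAM 20 uM, 2 h RT. Step 3: anti-H3K9me1 antibody and AlphaScreen beads, 10 min, then plate read.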
Sfp inh = inhibitors of Bacillus subtilis Sfp phosphopantetheinyl transferase | Q9F4F7 | Biochemical Sfp PPTase activity, qHTS | Potency, µM, for the others: largest response in the series, negative = inhibition, usual class: inhibitors | 3.5% of 310,000 active;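 also: the enzyme is Sfp with the accession as filed and its product quenches rhodamine fluorescence; 0% = enzyme reaction without inhibitor and -100% = no enzyme wells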
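Step 1, compound plus 15 nM Sfp-PPTase, 15 min, room temperature. Step 2, add rhodamine-CoA (5 uM) and BHQ-2-YbbR (12.5 uM). Step 3, read 525/598 nm fluorescence at 0 and 30 min.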
JMJD2A Tudor = JMJD2A Tudor domain (human) inhibition | O75164 | AlphaScreen JMJD2A-Tudor / H3K4me3 peptide binding | Potency, µM (highest dose often 114 µM), without a hit: top-dose activity change, negative = inhibition, actives largely listed as inhibitors | 4.4% of 390,000 active | AID 504339; also: % is scaled to controls: 0 for no effect and ±100 for the full control effect; nearly all actives have a fitted effect of over 50% in size
Target sequence (O75164 whole entry, looked up, the tested form may be a part): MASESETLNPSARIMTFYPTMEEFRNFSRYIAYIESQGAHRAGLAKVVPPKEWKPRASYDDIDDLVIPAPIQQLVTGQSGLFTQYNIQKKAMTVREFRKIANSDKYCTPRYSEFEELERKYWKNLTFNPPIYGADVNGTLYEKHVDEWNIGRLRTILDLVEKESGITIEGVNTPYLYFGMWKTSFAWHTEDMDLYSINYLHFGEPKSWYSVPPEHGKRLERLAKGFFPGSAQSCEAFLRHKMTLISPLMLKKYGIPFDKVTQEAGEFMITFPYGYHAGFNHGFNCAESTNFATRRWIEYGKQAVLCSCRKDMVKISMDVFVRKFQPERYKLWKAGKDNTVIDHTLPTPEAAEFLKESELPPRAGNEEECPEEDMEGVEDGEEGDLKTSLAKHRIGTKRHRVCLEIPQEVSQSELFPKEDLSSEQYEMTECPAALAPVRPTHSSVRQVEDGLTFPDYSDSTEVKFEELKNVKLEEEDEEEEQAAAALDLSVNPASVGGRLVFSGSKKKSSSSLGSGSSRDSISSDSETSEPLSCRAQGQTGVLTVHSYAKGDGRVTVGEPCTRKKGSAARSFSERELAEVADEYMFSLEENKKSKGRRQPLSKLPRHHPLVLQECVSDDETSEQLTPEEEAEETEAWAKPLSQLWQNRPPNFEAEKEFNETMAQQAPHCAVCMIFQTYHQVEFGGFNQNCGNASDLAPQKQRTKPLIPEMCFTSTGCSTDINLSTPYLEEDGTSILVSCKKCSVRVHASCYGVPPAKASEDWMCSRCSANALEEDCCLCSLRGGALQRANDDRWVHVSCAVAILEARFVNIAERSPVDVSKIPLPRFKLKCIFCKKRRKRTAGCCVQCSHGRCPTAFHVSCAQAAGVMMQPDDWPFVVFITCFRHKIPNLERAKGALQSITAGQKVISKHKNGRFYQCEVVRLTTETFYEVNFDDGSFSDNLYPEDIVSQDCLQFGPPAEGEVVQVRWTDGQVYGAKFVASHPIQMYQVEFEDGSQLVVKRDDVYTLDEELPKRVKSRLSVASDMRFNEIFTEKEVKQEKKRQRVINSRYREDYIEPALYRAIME
* = called active by the depositor; ? = inconclusive; · = no result given; [ ] = remark or other dose. Calls follow the shape of the dose curve; as a rule, active = well fitted curve in the direction sought with a large enough effect; inconclusive = small, poorly fitted or top-dose-only effect, or another doubt; inactive = no such curve, though single readings can be large; an effect the other way counts as inactive or inconclusive. Potency is read from the fitted curve at half-maximal effect.

SMILES	HP1b binding inh	BAZ2B inh	PLK1 PBD inh	G9a inh	Sfp inh	JMJD2A Tudor
Cc1cc(=O)n2nc(N3CCCC(C(=O)Nc4ccc(C)c(C)c4)C3)sc2n1 (stereo not given)	36%	4%	-2%	29%	-16%	-14%
CCc1nnc(NC(=O)c2ccc(S(=O)(=O)N3CCCC(C)C3)cc2)o1 (stereo not given)	42%	89µM*	-3%	62%	8%	-26%
COc1cc(C(=O)Nc2nc(-c3ccc(C)cc3)cs2)ccc1OCC(=O)N1CCOCC1	11%	0%	-8%	8%[59 µM]	2%	-26%
Cc1nc(N=Nc2cc(S(=O)(=O)O)ccc2S(=O)(=O)O)c(COP(=O)(O)O)c(C=O)c1O	·	·	·	·	-4%	·
c1ccc(Nc2nc(-c3ccncc3)cs2)cc1	17%	4%	0%	?	-16%	-11%
O=C1OC(C(=O)Nc2cc(C(F)(F)F)ccc2Cl)Cc2ccccc21 (stereo not given)	26%	?	·	-4%[59 µM]	·	-12%
COc1ccc(NC(=O)CSCC(=O)NC2(C)CCS(=O)(=O)C2)cc1 (stereo not given)	30%	-12%	1%	16%	6%	-1%
O=C(Cn1cc2c(n1)CCCC2)NCc1cccnc1	41%	7%	-1%	-14%	-11%	?
Nc1ccc(O)c(C(=O)O)c1	·	·	·	3.2µM*	45µM*	·
O=C(NC1CCCCC1)c1ccc2c(c1)N(Cc1ccc(Cl)cc1)C(=O)c1ccccc1S2(=O)=O	32%	-13%	·	-2%[59 µM]	·	-3%
COc1cc(C(=O)N/N=C(\C)Cn2nc([N+](=O)[O-])cc2C)ccc1O	?	3%	-6%	-10%[59 µM]	9%	-17%
O=C(CN1CCCCCC1)NC(c1ccccc1)c1ccccc1	?	79µM*	-6%	7.9µM*	-30%	22µM*
CC1(C)CC(=O)C2=C(C1)N(Cc1ccco1)C(=O)C2(NC(=O)C1CCCCC1)C(F)(F)F (stereo not given)	27%	-13%	-4%	-43%[12.7 µM]	25µM*	-2%
O=[N+]([O-])c1ccc(O)c(-c2ccnc3cc(-c4ccccc4)nn23)c1	27%	-33%	·	-4%[59 µM]	·	-16%
COc1c(C)c2c(c(O)c1CC=C(C)CCC(=O)OCCN1CCOCC1)C(=O)OC2	·	·	·	12%[59 µM]	4%	·
CN(C(=O)Cn1cc(S(=O)(=O)Cc2ccccc2Cl)c2ccccc21)c1ccccc1	11%	3%	·	2%[59 µM]	·	-21%
O=C(CCCCCn1c(SCc2ccncc2)nc2ccccc2c1=O)NCc1ccco1	1%	50µM*	-27%	?	-22%	25µM*
O=c1[nH]c(/C=C\c2ccc(O)cc2)nc(O)c1[N+](=O)[O-]	48%	-26%	4%	71µM*	18%	0%
O=C(O)[C@H]1CCCC[C@H]1C(=O)Nc1ccc(Nc2ccccc2)cc1	13%	-35%	0%	8.9µM*	3%	-11%
COc1ccccc1-n1ccnc1SCC(=O)NC1CCCC1	2%	-4%	-10%	-5%	0%	-9%
O=c1oc2cc(O)ccc2c2ccccc12	15%	?	-14%	2µM*	7%	-4%
O=S(=O)(c1cccc(-c2cn3cccnc3n2)c1)N1CCCCCC1	51%	·	-16%	?	0%	-9%
CCCN(N=Nc1cccc([N+](=O)[O-])c1)c1cccc([N+](=O)[O-])c1	-25%	?	-21%	32µM*	5%	?
Cc1ccc(S(=O)(=O)/N=C2\C(=O)c3ccccc3C([O-])=C2n2cc[n+](CCC(C)C)c2)cc1	5%	-34%	-6%	?	6%	-20%
CCCCNc1nc(=S)[nH]c2cc(OC)c(OC)cc12	15%	?	-12%	-3%[12.7 µM]	?	?
SMILES	HP1b binding inh	BAZ2B inh	PLK1 PBD inh	G9a inh	Sfp inh	JMJD2A Tudor
Cc1ccc(NC(=O)CC2Sc3ccccc3NC2=O)c(Br)c1 (stereo not given)	26%	0%	·	-43%[59 µM]	·	-7%
COc1ccc(CCNC(=O)CSc2ccc(NC(C)=O)cc2)cc1OC	13%	0%	13µM*	4%	7%	-17%
CCC/C=C1/CCCOC(C(=O)NCc2ccc(C)o2)(C(F)(F)F)C1 (stereo not given)	24%	·	?	·	56µM*	-10%
COc1ccc(OCC(=O)Nc2ccc(S(=O)(=O)N3CCCC3)cc2)cc1	4%	-9%	-9%	4%	10%	-5%
O=C(Nc1cccc(-c2ccc(N3CCCCC3)nn2)c1)c1ccco1	10%	-26%	-8%	50µM*	·	-16%
Cc1cc(N2CCN(c3ccc(C(F)(F)F)cc3[N+](=O)[O-])CC2)c2ccccc2n1	-26%	25µM*	1%	·	71µM*	45µM*
Cc1ccc(NC(=O)CSc2nnc(-c3cnccn3)n2Cc2ccco2)cc1	13%	?	1%	-32%[12.7 µM]	20µM*	-10%
Nn1c(SCC(=O)Nc2nccs2)nnc1-c1cccnc1	21%	5%	-21%	-4%[2.33 µM]	·	2%
Cc1nn(Cc2ccccc2)c(Cl)c1/C=C1\NC(=S)NC1=O	12%	-24%	-6%	40µM*	40µM*	-21%
CC1CCCCN1C(=O)CSc1nc2ccccc2nc1Cc1ccccc1 (stereo not given)	35%[57 µM]	14%	·	10%[59 µM]	·	14%
CCCCNCCCOc1ccc(C)cc1Br	?	56µM*	-11%	50µM*	-24%	20µM*
O=C1CC(c2ccco2)CC2=C1C1c3ccccc3C(=O)N1c1ccccc1N2 (stereo not given)	-12%	?	-2%	18µM*	20µM*	-23%
Cc1c(Cl)cccc1NC(=O)CCNC(=O)N1CC(=O)Nc2ccccc21	-14%	-3%[57.1 µM]	27µM*	17%	0%	-27%
Cc1ccc(C)c2[nH]c(=O)c(C(c3nnnn3Cc3ccccc3)N3CCc4ccccc4C3)cc12 (stereo not given)	19%	-23%	-18%	3.2µM*	?	-32%
CCOc1ccccc1NC(=O)C(C)n1nnc2sc3c(c2c1=O)CCCC3 (stereo not given)	59%	3%	·	26%[59 µM]	·	-29%
Cc1ccc(S(=O)(=O)N2CC=C(C(=O)NC3CC3)CC2)cc1	12%	0%	21µM*	?	11%	-10%[11.4 µM]
O=C(NCCc1ccc(F)cc1)c1cc(-c2ccncc2)nc2ccccc12	·	-13%	·	-17%	25%	·
CC(=O)Nc1ccc(SCCN2CCN(CC(C)C)CCC2=O)cc1	38%	·	·	·	45µM*	-10%
CC(=O)c1sc(Nc2ccccc2)nc1C	·	·	1%	·	·	·
